DT40 TDP1 CPT: qHTS for Inhibitors of human tyrosyl-DNA phosphodiesterase 1 (TDP1): qHTS in cells in presence of CPT. actives 12% (n = 420,000). Potency, µM (titrated, usually from 46.2 µM), for the others: top-dose activity change, negative = growth inhibition, actives largely listed as inhibitors. chicken DT40 Tdp1-/-;hTDP1 cells + 20 nM CPT, ATP luminescence, 48 h; note: potency is the fitted concentration of half-maximal effect; nearly all actives have a fitted effect of over 55% in size
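Chicken DT40 Tdp1-/- cells complemented with human TDP1, 400 cells/well, exposed to compounds plus 20 nM camptothecin for at least 48 h at 37 C; viability read as ATP content by CellTiter-Glo luminescence.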
ELG1 repair inh: qHTS screen for small molecules that inhibit ELG1-dependent DNA repair in human embryonic kidney (HEK293T) cells expressing luciferase-tagged ELG1; Potency, µM (series often up to 46.1 µM), without a hit: at the highest dose activity change, negative = inhibition, usual class: inhibitors; AID 504467, 2011; actives 2.3% (n = 330,000); HEK293T ELG1-luciferase reporter, luminescence, 16 h; DNA damage induced by 5-fluorouridine; note: potency is the fitted concentration of half-maximal effect; nearly all actives have a fitted effect of over 55% in size
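HEK293T cells expressing luciferase-tagged ELG1 (2,000/well) received 5-Fluorouridine plus compound or DMSO for 16 hr at 37 °C. Luciferase was read by ONE-Glo luminescence after 30 min at room temperature.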
IL1B secr inh: qHTS for Inhibitors of Inflammasome Signaling: IL-1-beta AlphaLISA Primary Screen. THP-1 LPS/ATP IL-1B secretion, AlphaLISA, 16 h; hits give low values. activity change, % at 57.5 µM. actives 4.7% (n = 360,000). AID 743279, 2014; in the data active = activity change below about -50%; inconclusive = mostly about -30% to -49%
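Secreted IL-1B measured by AlphaLISA bead assay after 16 h compound exposure of THP-1 cells; compounds (final up to 57.5 uM) added 1 h before LPS (250 ng/mL) and ATP (1.25 mM) stimulation; lower signal means less secretion.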
HT1080 IDH1KD tx: qHTS for induction of synthetic lethality in tumor cells producing 2HG: qHTS for the HT-1080-IDH1KD cell line; HT-1080 IDH1 knockdown viability, ATP luminescence, 48 h; Potency, µM (top dose mostly 46.1 µM), without a hit: at the highest dose activity, negative = toxicity, actives largely listed as cytotoxic; actives 2% (n = 360,000); AID 686971, 2013;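 note: potency is the fitted concentration of half-maximal effect; 0% = DMSO wells and -100% = cell-free medium wells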
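In this qHTS, HT-1080 cells depleted of IDH1 are exposed for 48 h at 37 °C to compound titrations. Toxicity is scored from CellTiter-Glo luminescence, with DMSO as full viability and medium alone as none.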
HT1080-NT tox: qHTS for induction of synthetic lethality in tumor cells producing 2HG: qHTS for the HT-1080-NT fibrosarcoma cell line; HT-1080-NT fibrosarcoma viability, CellTiter-Glo ATP luminescence, 48 h; Potency, µM (series often up to 46.1 µM), for inactives: top-dose activity, negative = less viability, actives largely listed as cytotoxic; actives 1.6% (n = 360,000); AID 686970, 2013;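 note: NT is the 2HG producing partner of a matched IDH1 knockdown line; potency is the fitted concentration of half-maximal effect; 0% = DMSO-treated cells and -100% = media-only wells without cells; nearly all actives have a fitted effect of over 55% in size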
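HT-1080-NT; 750 cells/well; 5% FBS RPMI; 48 h compound, 37 degrees C; CellTiter-Glo luminescence; curve fitting and curve-class assignment.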
TDP1 cell noCPT: qHTS for Inhibitors of human tyrosyl-DNA phosphodiesterase 1 (TDP1): qHTS in cells in absence of CPT; AID 686978, 2013; Potency, µM (highest dose often 46.2 µM), for the others: top-dose activity change, negative = growth inhibition, usual class: inhibitors; DT40 Tdp1-/- hTDP1 cells, no CPT, ATP luminescence, 48 h; actives 15% (n = 420,000); note: potency is the fitted concentration of half-maximal effect; nearly all actives have a fitted effect of over 55% in size
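Readout: luminescence from CellTiter-Glo after 30 min in the dark at RT. Cells: DT40 Tdp1-/- with stable hTDP1, 400/well. Exposure: compounds alone, ≥48 hr, 37 °C.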
Active calls of the source: *; [ ] = dose if it differs, or a comment. An excerpt weighted towards active compounds, which were near 19% of everything screened. Unless noted, calls come from the whole dose curve; as a rule, active = well fitted curve in the direction sought with a large enough effect; inconclusive = small, poorly fitted or top-dose-only effect, or another doubt; inactive = no such curve, though single readings can be large; an effect the other way counts as inactive or inconclusive. Unless noted, % is set by controls: 0 for no effect and ±100 for the full control effect.

`COc1cc(NC(=O)CN2Cc3ccccc3C2=O)cc(OC)c1OC` gave DT40 TDP1 CPT -15% and TDP1 cell noCPT -27%.
For O=C(CSc1nnc(-c2ccc(Cl)cc2Cl)n1C1CCCCC1)N1CCCC1 the results were DT40 TDP1 CPT 23µM*, ELG1 repair inh -2%, IL1B secr inh -11, HT1080 IDH1KD tx 2%[9.24 µM], HT1080-NT tox -1% and TDP1 cell noCPT 21µM*.
`COc1cc(CN2CCCC(n3cc(C(=O)N4CCCCC4)nn3)C2)cc2c1OCO2` (stereo not drawn) gave DT40 TDP1 CPT -5%[9.04 µM] and TDP1 cell noCPT -12%.
CC1=C(c2ccc(Cl)cc2)S(=O)(=O)NC1=NCCCN1CCN(c2cc(C)ccc2C)CC1 was read as DT40 TDP1 CPT 2.6µM* and TDP1 cell noCPT 5.2µM*.
Screening N#CC(c1ccccc1)c1ccc2c(C(F)(F)F)cc(C(F)(F)F)nc2n1 (stereo not drawn) returned DT40 TDP1 CPT 13µM*, ELG1 repair inh inconclusive, IL1B secr inh -83*, HT1080 IDH1KD tx -4%, HT1080-NT tox -14% and TDP1 cell noCPT 18µM*.
For Cc1ccc(OCC(=O)NCC2(N3CCOCC3)CCCCC2)cc1C the results were DT40 TDP1 CPT 21µM* and TDP1 cell noCPT 16µM*.
For O=C(Nc1cccc2ccccc12)C12CC3CC(C1)CC(n1cnc([N+](=O)[O-])n1)(C3)C2 the results were DT40 TDP1 CPT 23µM*, ELG1 repair inh -9%, IL1B secr inh -10, HT1080 IDH1KD tx -9%, HT1080-NT tox -11% and TDP1 cell noCPT 26µM*.
For O=C(NC(c1ccc(Cl)cc1)c1ccsc1)C1CCN(Cc2ccc(Oc3ccccc3)cc2)CC1 (stereo not drawn) the results were DT40 TDP1 CPT 2.6µM*, IL1B secr inh -63*, HT1080 IDH1KD tx 12µM*, HT1080-NT tox 15µM* and TDP1 cell noCPT 2.6µM*.
Screening CCOc1ccc(C(=O)Nc2c(C(=O)Nc3ccccc3OC)oc3ccccc23)cc1OCC returned DT40 TDP1 CPT -3% and TDP1 cell noCPT inconclusive.
COc1cc(CNC(=O)Nc2cccn3nc(COCCO)nc23)cc(OC)c1OC was read as DT40 TDP1 CPT -15%, IL1B secr inh -6, HT1080 IDH1KD tx 27%, HT1080-NT tox -1% and TDP1 cell noCPT 2%.
CC(C)C(C)/C=C/C(C)C1CCC2C3=CCC4CC(=O)CC[C@@]4(C)C3CC[C@]21C (stereo partly drawn) was read as DT40 TDP1 CPT 3% and TDP1 cell noCPT -17%.
Screening CC1CN(CCC(=O)N2CCCC(C(=O)c3nccn3C)C2)Cc2cc(Cl)ccc2O1 (stereo not drawn) returned DT40 TDP1 CPT 23%[9.04 µM] and TDP1 cell noCPT -18%.
`O=C(Nc1scc(-c2ccc(Br)cc2)c1C(=O)O)c1ccccc1F` gave DT40 TDP1 CPT inconclusive, HT1080 IDH1KD tx inconclusive, HT1080-NT tox inconclusive and TDP1 cell noCPT 16µM*.
`CS(=O)(=O)OCCCNCCCOS(C)(=O)=O` gave DT40 TDP1 CPT 2% and TDP1 cell noCPT -21%.
`O=C(NCc1cccc(F)c1)C1CCN(c2nc3ccccc3nc2C(F)(F)F)CC1` gave DT40 TDP1 CPT -24% and TDP1 cell noCPT inconclusive.
`COc1ccc(Nc2nc3c([nH]2)c(=O)[nH]c(=O)n3C)cc1` gave DT40 TDP1 CPT -4%, ELG1 repair inh 6%, IL1B secr inh 27, HT1080 IDH1KD tx -25%, HT1080-NT tox 7% and TDP1 cell noCPT -17%.
Screening COc1ccc(-c2nc3scc(-c4ccc(OC)c(OC)c4)c3c(=O)o2)cc1 returned DT40 TDP1 CPT inconclusive, ELG1 repair inh 30%, IL1B secr inh -20, HT1080 IDH1KD tx 7%, HT1080-NT tox -4% and TDP1 cell noCPT inconclusive.
For N#Cc1cc(-c2ccccc2)cnc1Cl the results were DT40 TDP1 CPT -13%, ELG1 repair inh -8%, IL1B secr inh 3, HT1080 IDH1KD tx -17%, HT1080-NT tox -2% and TDP1 cell noCPT -1%.
For CC(C)CC1C(=O)N(Cc2cn(Cc3ccco3)nn2)CCS(=O)(=O)N1Cc1ccc(-c2ccncc2)cc1 (stereo not drawn) the results were DT40 TDP1 CPT 21µM*, IL1B secr inh inconclusive, HT1080 IDH1KD tx 0%, HT1080-NT tox -1% and TDP1 cell noCPT 15µM*.
Screening CCN(c1ccccc1)S(=O)(=O)c1nnc(NC(=O)COc2ccccc2F)s1 returned DT40 TDP1 CPT -15% and TDP1 cell noCPT -20%.
For O=C(NCc1cccc(Cl)c1)c1ccc2nc[nH]c2c1 the results were DT40 TDP1 CPT -8%, ELG1 repair inh 14%, IL1B secr inh -11, HT1080 IDH1KD tx -3%, HT1080-NT tox -3% and TDP1 cell noCPT -18%.
O=C(CCCN1C(=O)C2CCCCN2C1=O)N1CCN(c2ccc([N+](=O)[O-])cc2)CC1 (stereo not drawn) was read as DT40 TDP1 CPT inconclusive, ELG1 repair inh inconclusive, IL1B secr inh -12, HT1080 IDH1KD tx -1%, HT1080-NT tox -6% and TDP1 cell noCPT 23µM*.

Screening results as filed in PubChem.
